Results: PubChem BioAssay (NCATS)
Results filed as inconclusive are left out. Calls of active or inactive are those of the source. Calls follow the shape of the dose curve; as a rule, active = well fitted curve in the direction sought with a large enough effect; inconclusive = small, poorly fitted or top-dose-only effect, or another doubt; inactive = no such curve, though single readings can be large; an effect the other way counts as inactive or inconclusive.

What was measured:
[1] = tested on: MKL-1; test: qHTS assay to identify novel small-molecules to repurpose for Merkel cell carcinoma treatment (AID 1296009); details: MCC and control cell lines, CellTiter-Glo viability, 72 h; series mostly up to 46 µM; also: nearly all actives have a fitted effect of over 60% in size; also: potency is read from the fitted curve at half-maximal effect
In short: (§1)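 Viability readout: ATP luminescence (CellTiter-Glo) after 72 hr drug exposure at 37 degree celsius. Dose-response format was 8 points for NPC and 11 points for MIPE; data normalized to in-plate controls.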

[2] = tested on: MKL-2; test: as above; details: MCC and control cell lines, CellTiter-Glo viability, 72 h; series mostly up to 46 µM
In short: as §1

[3] = tested on: UISO; test: as above; details: MCC and control cell lines, CellTiter-Glo viability, 72 h; series mostly up to 46 µM
In short: as §1

[4] = tested on: WaGa; test: as above; details: MCC and control cell lines, CellTiter-Glo viability, 72 h; series mostly up to 46 µM
In short: as §1

[5] = tested on: C33A; test: Primary qHTS to identify gynecologic anti-cancer compounds using libraries of approved drugs and bioactive compounds (AID 1345084); details: Gynecologic cancer cell panel viability, ATPlite luminescence, 48 h; series mostly up to 57.5 µM; also: nearly all actives have a fitted effect of over 55% in size
In short: (§2)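 Five-concentration response, 48 h; readout is ATP-driven luciferase luminescence.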

[6] = tested on: CASKI; test: as above; details: Gynecologic cancer cell panel viability, ATPlite luminescence, 48 h; series mostly up to 57.5 µM
In short: as §2

[7] = tested on: Es-2; test: as above; details: Gynecologic cancer cell panel viability, ATPlite luminescence, 48 h; series mostly up to 57.5 µM
In short: as §2

[8] = tested on: HeLa; test: as above; details: Gynecologic cancer cell panel viability, ATPlite luminescence, 48 h; series mostly up to 57.5 µM
In short: as §2

[9] = tested on: Hek293T; test: as above; details: Gynecologic cancer cell panel viability, ATPlite luminescence, 48 h, control line for the selectivity index; series mostly up to 57.5 µM
In short: as §2

[10] = tested on: JEG-3; test: as above; details: Gynecologic cancer cell panel viability, ATPlite luminescence, 48 h; series mostly up to 57.5 µM
In short: as §2

[11] = tested on: OV90; test: as above; details: Gynecologic cancer cell panel viability, ATPlite luminescence, 48 h; series mostly up to 57.5 µM
In short: as §2

[12] = tested on: PA-1; test: as above; details: Gynecologic cancer cell panel viability, ATPlite luminescence, 48 h; series mostly up to 57.5 µM
In short: as §2

[13] = tested on: Tov112D; test: as above; details: Gynecologic cancer cell panel viability, ATPlite luminescence, 48 h; series mostly up to 57.5 µM
In short: as §2

Measured: Potency

CN(N=O)C(=O)N[C@H]1C(O)OC(CO)[C@@H](O)[C@H]1O (some centres undefined)
inactive: [1] | [2] | [3] | [4]

CCOC(=O)[C@H](CCc1ccccc1)N[C@@H](C)C(=O)N1[C@@H](C(=O)O)C[C@H]2CCC[C@@H]21
inactive: [1] | [3]
active: [2] 14.8 µM

CC(C=CC(=O)NO)=C[C@@H](C)C(=O)c1ccc(N(C)C)cc1
active: [1] 1.66 µM | [2] 0.166 µM | [3] 3.32 µM | [4] 0.743 µM

C[C@H](NC(=O)Cc1cc(F)cc(F)c1)C(=O)N[C@H](C(=O)OC(C)(C)C)c1ccccc1
inactive: [1] | [2] | [3] | [4]

CCC[C@H]1C[C@H](C(=O)N[C@@H]([C@@H]2O[C@@H](SC)[C@@H](O)[C@@H](O)[C@@H]2O)[C@H](C)Cl)N(C)C1
inactive: all assays above

Nc1cccc2c1C(=O)N(C1CCC(=O)NC1=O)C2=O (centres undefined)
inactive: [1] | [2] | [3] | [4]

C=C1C[C@@]2(O)O[C@@]3(C[C@H]2C(C)C)[C@H](C)CC[C@H]13
inactive: [1] | [2] | [3] | [4]

CC(C)OC(=O)[C@H](C)N[P@](=O)(OC[C@H]1O[C@@H](n2ccc(=O)[nH]c2=O)[C@](C)(F)[C@H]1O)Oc1ccccc1
inactive: [1] | [2] | [3] | [4]

CNC(=O)c1ccc(Nc2cc(Nc3ccccc3S(=O)(=O)C(C)C)c3cc[nH]c3n2)nc1
active: [1] 2.64 µM | [2] 7.43 µM | [3] 5.9 µM | [4] 4.18 µM
